Molecules are shown by their SMILES. Values joined by “and” are separate entries in the source; they are usually repeats but may differ in a detail not shown here. Equal values may be shown once. Records with an inconclusive call do not appear. Values without a mark were called inactive. Active and inactive are the calls of the source. Calls follow the shape of the dose curve; as a rule, active = well fitted inhibition curve with a large enough effect; inconclusive = small, poorly fitted or top-dose-only effect; inactive = no such curve, though single readings can be large or run the other way.
Potency is read from the fitted curve at half-maximal effect.

Cruzipain (Trypanosoma cruzi), sequence (P25779 123-467 limits assumed): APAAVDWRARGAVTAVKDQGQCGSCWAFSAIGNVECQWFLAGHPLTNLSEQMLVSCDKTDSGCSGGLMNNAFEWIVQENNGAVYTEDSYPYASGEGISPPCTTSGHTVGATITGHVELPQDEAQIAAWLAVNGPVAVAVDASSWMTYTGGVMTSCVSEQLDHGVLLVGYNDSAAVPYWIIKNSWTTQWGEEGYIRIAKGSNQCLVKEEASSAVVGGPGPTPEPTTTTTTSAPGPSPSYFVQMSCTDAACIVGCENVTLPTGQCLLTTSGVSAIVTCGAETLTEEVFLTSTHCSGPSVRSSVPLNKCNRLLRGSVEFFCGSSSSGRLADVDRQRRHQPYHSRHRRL

This assay addresses Cruzipain (Trypanosoma cruzi) (UniProt P25779). Nature of the assay: Confirmation qHTS Assay for Inhibitors of Cruzain. Also: nearly all actives have a fitted effect of over 40% in size.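 As to activity change, negative = inhibition: plate controls were uninhibited enzyme control for no effect and buffer wells lacking enzyme for full effect.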 As to conditions: purified cruzain, Z-FR-AMC fluorescence, 0.01% Triton. Summed up: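 Reaction progress from the 60 s rise in AMC fluorescence (ex 360, em 450 nm) after adding 2 uM Z-FR-AMC. Before this, 1.5 nM cruzain sat 15 min at room temperature with compound in pH 5.5 acetate buffer with 5 mM DTT and 0.01% Triton X-100.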
(In general: qHTS replaces the single test concentration by a dilution series.)
On to `O=C(NCc1ccco1)c1ccc2nc3sc4c(c3c(=O)n2c1)CCCC4`, for which the Potency is 28.2 µM (active). With `N#Cc1nc(NCC(F)F)c2ncn(-c3cc(F)cc(F)c3)c2n1`, the Potency was 0.0562 µM (active).

Take `CC1CN(c2oc(-c3cccs3)nc2C#N)CC(C)O1` (centres undefined): the activity change, negative = inhibition is -79.4%.

Consider `Clc1ccc2[nH]c3c(NCCCN4CCOCC4)ncnc3c2c1`, for which the Potency was 12.6 µM (active).

For the compound `O=C(COC(=O)CNC(=O)c1ccccc1)Nc1cc(C(F)(F)F)ccc1Cl`, the Potency is 11.2 µM (active). As for `NC(=S)n1[nH]c(-c2ccc([N+](=O)[O-])cc2)c(N=Nc2ccc(O)cc2)c1=O`, the activity change, negative = inhibition was -8%. For the compound `CC(C)CCNC(=O)Cn1c(SCc2cccc(F)c2)nc2ccncc21`, the Potency was 14.1 µM (active). In the case of `Cc1ccccc1OCC(=O)NCC(=O)OC(c1ccccc1)c1ccccc1`, the activity change, negative = inhibition is -14.6%.

Take `CCOc1ccc(-c2cc3nc(C4CCN(C(=O)OC(C)(C)C)CC4)c(C(=O)O)cn3n2)cc1`: the activity change, negative = inhibition is -33%. On the same count and under the same terms, the result for `O=C(Nc1cc(C(F)(F)F)ccc1Cl)C(O)Cc1ccccc1` (centres undefined) reads -18.4%; that for `Cc1ccccc1OCC(=O)NCC(=O)OCc1cccc2ccccc12`, -2.79%.

For the compound `Cc1ccc(C(=O)NCC(=O)OCC(=O)c2ccc3ccccc3c2)cc1`, the Potency was 12.6 µM (active). As to `CN1C(=O)/C(=N\OC(=O)c2cccc3ccccc23)c2ccccc21`, the Potency is 10 µM (active). Regarding `CCn1cnc2c(Nc3cccc(Cl)c3)nc(C#N)nc21`, the Potency was 0.0141 µM (active).

For `CN(c1ccccc1)c1nc(C#N)nc(N2CCOCC2)n1`, the Potency is 1.26 µM (active). As to `CCNc1nc(C#N)nc(Nc2ccccc2)n1`, the Potency is 0.708 µM (active). On the same count and under the same terms, then `O=C(CNC(=O)c1ccc2n[nH]nc2c1)OC(C(=O)Nc1cc(C(F)(F)F)ccc1Cl)c1ccccc1` (centres undefined), with 14.1 µM (active). Take `Cc1ccc2[nH]c(=O)c(CN(CCCO)Cc3nnnn3Cc3ccco3)cc2c1`: the activity change, negative = inhibition is -4.63%. On to `Cn1nc(-c2ccc(Cl)cc2)nc2c(=O)n(C)c(=O)nc1-2`, for which the Potency was 0.891 µM (active). For `c1ccc(CN(Cc2ccccc2)Cc2nnc(-c3cc4ccccc4[nH]3)s2)cc1`, the activity change, negative = inhibition is -2.53%. Take `CN(C)c1ccc(C(=O)NCC(=O)OC(C(=O)Nc2cc(C(F)(F)F)ccc2Cl)c2ccccc2)cc1` (centres undefined): the Potency is 14.1 µM (active).

Consider `CCOC(=O)c1ccc(N2CSC3=C(C#N)C(c4cccs4)CC(=O)N3C2)cc1` (centres undefined), for which the activity change, negative = inhibition was -9.35%. As to `O=C(NC1CCCC1)c1ccc2nc(-c3ccco3)c(-c3ccco3)nc2c1`, the Potency is 8.91 µM (active).

Turning to `O=C(NCc1nnc(-c2nc3ccccc3[nH]2)o1)C1CCCCC1`, the activity change, negative = inhibition is -3.39%. Consider `CCCNc1nc(C#N)nc(Nc2ccccc2)n1`, for which the Potency was 0.794 µM (active). As for `CCc1ccc2[nH]c(=O)c(CN(Cc3cccs3)Cc3nnnn3Cc3ccccc3)cc2c1`, the activity change, negative = inhibition is -18.5%. Consider `CC(C)NC(=O)COC(=O)CNC(=O)C1CCCCC1`, for which the Potency was 14.1 µM (active). Take `CCn1cnc2c(Nc3cc(F)cc(F)c3)nc(C(=O)COc3c(F)c(F)cc(F)c3F)nc21`: the activity change, negative = inhibition was -8.99%.

In the case of `CC(C)(C)c1ccc(Nc2nc(C#N)nc(NC3CCCC3)n2)cc1`, the Potency is 3.55 µM (active).

In the case of `COc1ccc(Nc2nc(C#N)nc(NC3CCCC3)n2)cc1`, the Potency is 0.447 µM (active). For `Cc1ccc2[nH]c(=O)c(CN(CCCO)Cc3nnnn3Cc3ccccc3)cc2c1`, the activity change, negative = inhibition was -13%.

As to `O=C(NC1CC1)c1ccc2nc(-c3ccco3)c(-c3ccco3)nc2c1`, the Potency is 14.1 µM (active). Regarding `O=C(NCCCc1nc2ccccc2n1CCCCOc1ccccc1)C1CCCCC1`, the activity change, negative = inhibition was -23.8%. Regarding `N#Cc1nc(N2CCOCC2)nc(N2CCOCC2)n1`, the Potency was 3.55 µM (active) and 5.01 µM (active). On the same count and under the same terms, then `O=C(CNC(=O)c1ccccc1Cl)OC(C(=O)Nc1cc(C(F)(F)F)ccc1Cl)c1ccccc1` (centres undefined), with 8.91 µM (active); and `COc1ccc(NC(=O)C(OC(=O)CNC(=O)c2ccccc2)c2ccccc2)cc1Cl` (centres undefined), with 12.6 µM (active). Turning to `Cc1ccc2[nH]c(=O)c(CN(Cc3ccco3)Cc3nnnn3Cc3ccco3)cc2c1`, the activity change, negative = inhibition was -6.56%. On the same count and under the same terms, then `CC(C)(C)OC(=O)Cc1nnc(-c2cc3ccccc3[nH]2)o1`, with 0.423%. For `O=C(COC(=O)CNC(=O)C1CCCCC1)NC1CC1`, the Potency was 15.8 µM (active).

Source of the values: PubChem BioAssay AID2158 (National Center for Advancing Translational Sciences (NCATS), 2009).
